The values below come from PubChem BioAssay AID651687 (Broad Institute, 2012).

The structures appear in SMILES notation. In all, about 350,000 compounds went through this assay and about 600 (0.17%) were called active. The sample holds actives, similar compounds and a random draw of the others, so the mix is not that of the screen.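 How the source made its calls: active means every replicate shows inhibition of at least 40%; inconclusive means mean inhibition at least 40% but some replicate below; inactive means the rest.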

The test in a line: compounds lowering acetylated PGC1a in cells – cell-based, U2OS, AlphaScreen, inhibitor mode, primary screen (AID 651687).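 Further: 0% = neutral control wells and 100% = positive control wells.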 The settings on record: U2OS PGC1a acetylation, AlphaScreen anti-acetyl-lysine; at 15.6 µM; active compounds read high; with virally co-expressed GCN5 acetyltransferase.
For `O=C(CSC(=S)N1CCOCC1)c1ccccc1`, the inhibition (commonly the change of the read-out against control, counted positive when it falls) is -7.05% (inactive). In the case of `CO[C@H](C(=O)N(C)C[C@@H]1OCc2ccccc2-c2c(n(C)c3ccccc23)C(=O)N([C@@H](C)CO)C[C@H]1C)c1ccccc1`, the inhibition was -1.42% (inactive). As for `CO[C@@H]1CN(C)C(=O)c2ccc(NS(=O)(=O)c3c(C)noc3C)cc2OC[C@H](C)NC[C@@H]1C`, the inhibition is 14.4% (inactive). For the molecule `CC/C(=N\NC(=O)c1ccccc1Cl)c1ccc(Br)s1`, the inhibition was 82.8% (active). The result for `C[C@H](CO)N1C[C@H](C)[C@H](CN(C)S(=O)(=O)c2cn(C)cn2)Oc2c(NC(=O)c3ccncc3)cccc2C1=O` reads -3.09% (inactive); that for `Cc1noc(C)c1S(=O)(=O)Nc1ccc2c(c1)CC(=O)N([C@H](C)CO)C[C@@H](C)[C@@H](CN(C)C)O2`, 4.76% (inactive); that for `CN1/C(=C\C=C2\N=C(c3ccc(F)cc3)OC2=O)C(C)(C)c2ccccc21`, -0.203% (inactive). The result for `CO[C@@H]1CN(C)C(=O)c2ccc(NS(C)(=O)=O)cc2OC[C@H](C)N(C(=O)C2CC2)C[C@H]1C` reads -8.93% (inactive); that for `CN1C(=O)c2cc(NC(=O)C3CCOCC3)ccc2OC[C@@H]2O[C@@H](CC(=O)NCC3CC3)CC[C@@H]21`, 4.15% (inactive). `O=C(Nc1ncccc1O)c1ccc(C(=O)c2ccccc2)cc1`: the inhibition is 5.14% (inactive). On to `Cc1noc(C)c1NC(=O)N(C)C[C@@H]1OCCCC[C@H](C)Oc2ccc(NS(=O)(=O)c3c(C)noc3C)cc2C(=O)N([C@@H](C)CO)C[C@@H]1C`, for which the inhibition is -1.1% (inactive). The result for `O=C(c1cccnc1)N1C[C@H]2[C@@H](c3ccccc31)[C@H](CO)N2C(=O)C1CC1` reads 8.96% (inactive).

For the molecule `CCS(=O)(=O)NCC[C@H]1CC[C@@H](NC(=O)Nc2cc(Cl)cc(Cl)c2)[C@@H](CO)O1`, the inhibition is -5.94% (inactive).

For `COc1ccc(S(=O)(=O)N(C)C[C@H]2OCCCC[C@@H](C)Oc3ccc(NS(=O)(=O)c4ccc(C)cc4)cc3C(=O)N([C@@H](C)CO)C[C@@H]2C)cc1`, the inhibition was 0.06% (inactive). The result for `C/C=C/c1ccc([C@H]2[C@H]3CN(S(=O)(=O)c4ccccc4)CCCCN3[C@H]2CO)cc1` reads -5.04% (inactive); that for `Cc1nc2ccccc2n1CC(=O)N/N=C/c1cccs1`, 0.244% (inactive). With `COc1ccc(NC(=O)N2C[C@H](O)COC[C@H]3O[C@@H](CC(=O)NC4Cc5ccccc5C4)CC[C@@H]32)cc1`, the inhibition was 1.58% (inactive).

For `CN(C)C(=O)c1ccc(-c2ccc(C3[C@@H]4CN(C(=O)Nc5ccccc5)C[C@H]3N4)cc2)cc1` (some centres undefined), the inhibition is -6.33% (inactive). On to `O=C(Nn1cnnc1)c1ccc([N+](=O)[O-])cc1`, for which the inhibition is -2.58% (inactive).
